# Many of the other results were omitted from the sample, so hits are more common in it than they were.
# nsP2pro primary: CHIKV nsP2 protease inhibition, primary qHTS | Q8JUX6 | FRET peptide cleavage, nsP2pro, fluorescence 1 h | Potency, µM (doses to about 24.9 µM), for inactives: at the highest dose activity change, negative = inhibition, actives largely listed as inhibitors | 31,000 tested, 1.1% active; also: nearly all actives have a fitted effect of over 60% in size
#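 Purified recombinant nsP2pro (150 nM final) in 10 mM Tris-HCl pH 8.0 with 0.01% Tween 20 was preincubated 15 min at room temperature with compound (7 concentrations, up to 25 uM). FRET peptide 2 substrate (2.5 uM final) was then added; fluorescence was read after 1 h.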
# nsP2 cell sec: cell-based CHIKV nsP2 protease inhibition, secondary; AID 1964100; 450 tested, 10% active; cell-based CHIKV nsP2 protease reporter assay; Potency, µM (series often up to 51.1 µM), inactives show top-dose activity change, negative = inhibition, most hits filed as inhibitors; shares compounds with nsP2pro primary; also: nearly all actives have a fitted effect of over 70% in size
# Target sequence (Q8JUX6 220-798 limits assumed): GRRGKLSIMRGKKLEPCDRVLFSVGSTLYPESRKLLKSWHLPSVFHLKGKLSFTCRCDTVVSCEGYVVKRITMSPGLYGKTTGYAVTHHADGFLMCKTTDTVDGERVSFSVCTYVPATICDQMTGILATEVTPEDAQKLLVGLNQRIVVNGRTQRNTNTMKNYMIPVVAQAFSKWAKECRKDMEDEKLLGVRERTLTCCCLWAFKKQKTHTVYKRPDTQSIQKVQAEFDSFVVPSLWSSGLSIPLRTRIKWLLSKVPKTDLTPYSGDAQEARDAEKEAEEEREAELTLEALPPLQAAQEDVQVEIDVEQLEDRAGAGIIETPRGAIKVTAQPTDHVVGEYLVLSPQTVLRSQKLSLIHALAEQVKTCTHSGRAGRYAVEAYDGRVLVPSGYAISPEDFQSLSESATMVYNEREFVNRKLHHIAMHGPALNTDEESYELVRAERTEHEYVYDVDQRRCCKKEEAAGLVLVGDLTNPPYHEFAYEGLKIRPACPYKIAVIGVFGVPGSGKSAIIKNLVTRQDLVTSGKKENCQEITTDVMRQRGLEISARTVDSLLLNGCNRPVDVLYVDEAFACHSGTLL
# NSP2 full ctr: inhibits full-length CHIKV NSP2 enzyme; shares compounds with nsP2pro primary; Full-length CHIKV NSP2 protease enzymatic counterscreen; Potency, µM (top dose mostly 50.7 µM), without a hit: at the top dose activity change, negative = inhibition, actives largely listed as inhibitors; 410 tested, 39% active; AID 1964101; also: nearly all actives have a fitted effect of over 65% in size
# Furin counterscr: inhibits human furin in a CHIKV nsP2 protease selectivity counterscreen. Recombinant human furin enzymatic counterscreen, fluorogenic substrate. 410 tested, 6% active. AID 1964102. Potency, µM (doses to about 50.6 µM), inactives show at the top dose activity change, negative = inhibition, actives largely listed as inhibitors. shares compounds with nsP2pro primary
# nsP2 NS23 pep: selectivity test for CHIKV nsP2 protease inhibitors: endogenous NS2/3 peptide | shares compounds with nsP2pro primary | Purified CHIKV nsP2 protease, endogenous NS2/3 peptide cleavage | Potency, µM (doses to about 51 µM), inactives show at the highest dose activity change, negative = inhibition, hits mostly inhibitors | 410 tested, 34% active | AID 1964103; also: nearly all actives have a fitted effect of over 55% in size
# Papain cs: papain protease inhibition, counterscreen for nsP2pro inhibitors | 410 tested, 5% active | shares compounds with nsP2pro primary | purified papain protease activity, enzymatic inhibition | Potency, µM (top dose mostly 51 µM), for inactives: at the highest dose activity change, negative = inhibition, actives largely listed as inhibitors
# nsP2pro conf qHTS: CHIKV nsP2 protease inhibition, confirmatory qHTS. shares compounds with nsP2pro primary. CHIKV nsP2 protease enzymatic activity, qHTS. Potency, µM (top dose mostly 25.5 µM), for the others: top-dose activity change, negative = inhibition, usual class: inhibitors. 410 tested, 43% active. AID 1964105; also: nearly all actives have a fitted effect of over 75% in size
# HCV NS3 4A cs: selectivity counter-screen for CHIKV nsP2 protease inhibitors: HCV NS3/4A; shares compounds with nsP2pro primary; HCV NS3/4A protease biochemical counterscreen; AID 1964106; 410 tested, 20% active; Potency, µM (doses to about 50.9 µM), usual class: inhibitors; also: nearly all actives have a fitted effect of over 55% in size
# * marks the source's active call; other numbers are inactive results; i = inactive; ? = inconclusive; [ ] = remark or other dose. Calls follow the shape of the full dose curve. % is scaled to controls: 0 for no effect and ±100 for the full control effect; potency is read from the fitted curve at half-maximal effect.
SMILES,nsP2pro primary,others
O=[N+]([O-])c1ccc(/C=C/c2cccc(CO)n2)o1,-16.3%,
Cc1cccc(-n2cnc3cc(C(=O)N4CCCC(C)(C)C4)ccc32)c1,-4.1%,
CC(C)(C)c1ccnc(N[C@H]2CO[C@H]3[C@@H]2OC[C@@H]3NC(=O)c2ccco2)n1,-8.2%[39.2 µM],
CN1C2CCC1CC(OC(=O)N1Cc3ccccc3NC1=O)C2 (stereo not drawn),-6.8%,
O=C(NC1CCCCC1)N1Cc2[nH]cnc2C[C@H]1c1nc(-c2ccc(Cl)cc2)no1,4.47µM*,nsP2 cell sec=56.3%;NSP2 full ctr=33.5µM*;Furin counterscr=-9.4%;nsP2 NS23 pep=?;Papain cs=-9.5%;nsP2pro conf qHTS=10.3µM*;HCV NS3 4A cs=i
CCN(CCc1cn(C)cn1)c1ncnc2ccc(-c3ccc4c(c3)OCO4)cc12,i,
CC(C)CC(C(=O)NC(C(=O)OC1CCCC1)c1ccccc1)C(O)C(=O)NO (stereo not drawn),-19.8%,
CC1(C)SCCN(S(=O)(=O)c2ccc(OCC#CCO)cc2)[C@H]1C(=O)NO,?,nsP2 cell sec=-13.2%;NSP2 full ctr=?;Furin counterscr=-2.5%;nsP2 NS23 pep=2.3%;Papain cs=-3.1%;nsP2pro conf qHTS=?;HCV NS3 4A cs=i
O=C(Nc1ccc(-c2nc3ccccc3[nH]2)cc1)c1ccc2ncccc2c1,-0.4%,
[2H]C([2H])([2H])NC(=O)c1nnc(NC(=O)C2CC2)cc1Nc1cccc(-c2ncn(C)n2)c1OC,1.0%,
COc1ccc(-c2nc3ccccc3s2)cc1,i,
COc1ccc(S(=O)(=O)N2CCN(S(=O)(=O)c3ccc(OC)cc3)CC2)cc1,0.9%,
O=C(Cc1ccccn1)N1CCC(C(=O)N2CCC(c3nc4ncccc4[nH]3)CC2)CC1,i,
O=C(NCc1c(F)cc(F)cc1F)c1cn2c(c(O)c1=O)C(=O)N1[C@H]3CC[C@H](C3)O[C@@H]1C2,55.0%,
N#Cc1ccc(Nc2ncc(-c3cccc4ccccc34)o2)cc1,-1.7%,
Cc1cc(C)nc(NC(=S)N2CCN(c3ccc4nncn4c3)CC2)c1,-23.7%,
C=C1C(=O)O[C@H]2C3=C(C)CCC[C@]3(C)C(=O)C[C@@H]12,?,nsP2 cell sec=?;NSP2 full ctr=?;Furin counterscr=1.6%;nsP2 NS23 pep=?;Papain cs=?;nsP2pro conf qHTS=?;HCV NS3 4A cs=i
Cc1[nH]c2ccc(Cl)cc2c1CCN(C)C,-19.1%,
O=C(c1ccco1)n1nc(-c2ccccc2)nc1NCc1ccc(Cl)cc1,-14.4%,
CC(=O)O[C@@H]1CC[C@@]2(C)C(CC[C@]3(C)C2[C@H](O)C=C2[C@H]4[C@@H](C)[C@H](C)CC[C@]4(C)CC[C@]23C)[C@@]1(C)C(=O)O (stereo partly drawn),-15.3%[10 µM],
FC(F)(F)c1ccc(-c2nc(NCc3ccc(-c4cccnc4)cc3)c3ccccc3n2)cc1,-1.8%,
CC(C)=CCC[C@](C)(O)[C@H]1CC[C@@]2(C)[C@H]1[C@@H](O)CC1[C@@]3(C)CC[C@@H](O[C@@H]4O[C@H](CO)[C@@H](O)[C@H](O)[C@H]4O)C(C)(C)C3CC[C@]12C (stereo partly drawn),18.1%,
CN1CCN(c2ccc(Nc3cc(-c4cccc(-n5ccc6cc(C7CC7)cc(F)c6c5=O)c4CO)cn(C)c3=O)nc2)CC1,?,nsP2 cell sec=141.2%;NSP2 full ctr=47.4%;Furin counterscr=-17.9%;nsP2 NS23 pep=i;Papain cs=?;nsP2pro conf qHTS=125.0%;HCV NS3 4A cs=i
C=C1[C@@H]2CC[C@@]3(C)[C@H](c4ccoc4)OC(=O)C[C@]13O[C@H]1CC(=O)C(C)(C)[C@H](C(OC(C)=O)C(=O)OC)[C@]12C (stereo partly drawn),-17.7%[10 µM],
O=C(OCc1ccccc1)N1CCOCC12CCN(Cc1c[nH]c3ccccc13)CC2,i,
Cc1nn(CCC#N)c(C)c1[C@@H]1C=C[C@@H](NCc2ccc(C(C)C)cc2)C1,?,nsP2 cell sec=136.7%;NSP2 full ctr=5.95µM*;Furin counterscr=-11.6%;nsP2 NS23 pep=16.8µM*;Papain cs=-7.9%;nsP2pro conf qHTS=11.6µM*;HCV NS3 4A cs=4.21µM*
